In PubChem BioAssay AID485364 (National Center for Advancing Translational Sciences (NCATS), 2010):
Out of some 360,000 compounds screened, about 11,000 (3.1%) were called active. A call without a number means that no potency is given here. About 4% were inconclusive and are not listed. Calls come from the whole dose curve; as a rule, active = well fitted inhibition curve with a large enough effect; inconclusive = small, poorly fitted or top-dose-only effect; inactive = no such curve, though single readings can be large or run the other way. For the sample, actives were picked, then their nearest neighbours and some compounds at random.
Note: nearly all actives have a fitted effect of over 60% in size.
Potency is the fitted concentration of half-maximal effect.

These compounds were tested against Schistosoma mansoni thioredoxin glutathione reductase (TGR) (UniProt Q962Y6) (assay: qHTS Assay for the Inhibitors of Schistosoma Mansoni Peroxiredoxins). Conditions: purified TGR, DTNB reduction, TNB absorbance 405 nm; series mostly up to 114 µM.
In short: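 TGR 20 nM + NADPH 100 uM (dispensed conc.), cpd preinc 15 min RT; start with NADPH (500 uM addition) then DTNB (15 mM addition). Kinetic TNB absorbance, 405 nm filter. Four-parameter Hill fit across titration.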
COc1ccc(-c2noc(CCC(=O)N(C)c3ccccc3C)n2)cc1 was tested, and the Potency was “inactive”.
For O=C(Nc1ccc(-c2nc3cc(NC(=O)c4ccccc4Cl)ccc3o2)cc1)c1ccccc1Cl, the Potency was “inactive”.
In the case of CC(C)(C)OC(=O)N1CCC(c2c(C(=O)N3CCc4ccccc4C3)cnn2-c2ccc(F)cc2)CC1, the Potency is reported as “inactive”.
With Cc1cccc(NC(=O)N2CCC(CN3CCc4ccccc4C3)CC2)c1C the Potency was “inactive”.
In the case of Cc1ccc2oc(C(=O)Nc3ccc(S(=O)(=O)N4CCCCCC4)cc3)cc(=O)c2c1, the Potency is reported as “inactive”.
For COC(=O)CC1Oc2ccccc2-n2cc(-c3ccccc3)nc21 (stereo not given), the Potency was “inactive”.
For O=c1cc(CCl)nc2scc(-c3ccccc3)n12, the Potency was 17.8 µM (active).
For CCc1ccc2oc(-c3ccc(N)cc3)nc2c1, the Potency was “inactive”.
Cc1ccc(Cn2c(C)nc3c(c2=O)c2nc4ccccc4nc2n3Cc2ccco2)cc1 was tested, and the Potency was 1.41 µM (active).
In the case of CN(C)CC1CCCCC1=O (stereo not given), the Potency is reported as 11.2 µM (active).
With COc1cccc(NC(=O)C(=O)NCC(c2ccc3c(c2)OCO3)N2CCN(C)CC2)c1 (stereo not given) the Potency was “inactive”.
Cc1c(Cl)cccc1NC(=O)C1CCCN(c2ncnc3onc(C)c23)C1 (stereo not given) was tested, and the Potency was “inactive”.
In the case of Cc1ccc(-c2nc(CS(=O)(=O)CC(=O)NCc3ccc4c(c3)OCO4)c(C)o2)cc1, the Potency is reported as 20 µM (active).
For O=C(Nc1ccc(S(=O)(=O)Nc2ncccn2)cc1)c1cncc(Br)c1, the Potency was “inactive”.
For Cc1ccc(CSCC(=O)N(C)CC(=O)Nc2ccc(C)cc2)cc1, the Potency was “inactive”.
In the case of Cc1cc(=O)n2[nH]c(-c3sccc3-n3c(C)ccc3C)cc2n1, the Potency is reported as 31.6 µM (active).
In the case of CCNCCC(=O)N1c2ccccc2Sc2ccc(NC(=O)OCC)cc21, the Potency is reported as “inactive”.
Cc1ccccc1-n1c(=O)c2ccccc2n(Cc2ccc(F)cc2)c1=O was tested, and the Potency was “inactive”.
For Cc1nccc(-c2ccc(-n3c(C)ccc3C)cc2)n1, the Potency was 39.8 µM (active).
CCOC(=O)c1ccc(NC(=O)c2ncn(-c3ccccc3)n2)cc1 was tested, and the Potency was “inactive”.
For O=C(NC1CC(=O)N(c2ccccc2)C1)c1ccco1 (stereo not given), the Potency was “inactive”.
Cc1ccc(CN2CCN(Cc3ccc4ncccc4c3)CC2CCO)cc1 (stereo not given) was tested, and the Potency was “inactive”.
For COC(=O)c1ccccc1NS(=O)(=O)c1ccc2c(c1)CCCN2C(C)=O, the Potency was “inactive”.
In the case of COCCNC(=O)CSc1nc(-c2ccccc2)[nH]c1-c1ccc(C)cc1, the Potency is reported as “inactive”.
In the case of COc1ccccc1NC(=O)c1c(Br)cnn1C, the Potency is reported as “inactive”.
CCOc1ccc2oc(=O)cc(CN3CCN(C(=O)c4ccc(F)cc4)CC3)c2c1 was tested, and the Potency was “inactive”.
In the case of CCOc1ccc(C2C(C#N)=C(N)N(N(C)C)C3=C2C(=O)CCC3)cc1 (stereo not given), the Potency is reported as “inactive”.
For Cc1ccc(Nc2nc3ccccc3nc2-n2nc(C)cc2C)c(Cl)c1, the Potency was “inactive”.
Cc1ccc(-c2csc3nnc(SCC(=O)NCc4ccco4)n23)cc1 was tested, and the Potency was “inactive”.
With COc1cc2nc(SCC(=O)Nc3ccccc3F)n3nc(-c4ccccc4)nc3c2cc1OC the Potency was “inactive”.
For O=C(NCc1ccccc1Cl)C(=O)NCC1CCCN1S(=O)(=O)c1cccs1 (stereo not given), the Potency was “inactive”.
For CCOC(=O)C1=C(O)/C(=C/c2cc(C)n(-c3ccccc3)c2C)N=C1C, the Potency was 28.2 µM (active).
O=C(CN1CCOCC1)N/N=C/c1ccc(-c2ccc(Br)cc2)o1 was tested, and the Potency was “inactive”.
Cc1csc2nc(COc3ccc(NC(=O)COc4ccccc4)cc3)cc(=O)n12 was tested, and the Potency was “inactive”.
For Cc1cccc2c(=O)cc(CSc3ccccc3NC(=O)C(C)C)[nH]c12, the Potency was “inactive”.
For COc1ccc(NS(=O)(=O)c2ccc(NC(=S)NC(=O)CC(C)C)cc2)cc1, the Potency was “inactive”.
For Cc1ccc2cccc(NC(=O)c3cccc4ccccc34)c2n1, the Potency was “inactive”.
For Cc1ccc(S(=O)(=O)NCc2nc3nc(C)cc(C)n3n2)cc1, the Potency was “inactive”.
CCOC(=O)Nc1ccc2c(c1)N(C(=O)CCN1CCN(CCO)CC1)c1ccccc1CC2 was tested, and the Potency was “inactive”.
With Cc1ccc(Cn2c(=O)n(Cc3nc(-c4ccccc4)no3)c(=O)c3cc4c(cc32)OCO4)cc1 the Potency was “inactive”.
With Cc1ccccc1-c1nc2cc(NC(=O)c3cccc(OCCC(C)C)c3)ccc2o1 the Potency was “inactive”.
In the case of COc1ccc(NC(=S)NC2CCS(=O)(=O)C2)cc1 (stereo not given), the Potency is reported as “inactive”.
With CC(=O)Nc1ccc(NC(=O)C2CCCN(S(=O)(=O)c3ccc4c(c3)CCCC(=O)N4)C2)cc1 (stereo not given) the Potency was “inactive”.
In the case of CCCCNc1ccc(-c2nc(-c3ccncc3)no2)cc1[N+](=O)[O-], the Potency is reported as “inactive”.
Cn1cnc([N+](=O)[O-])c1Sc1n[nH]c(N)n1 was tested, and the Potency was 10 µM (active).
In the case of O=C(Nc1cc(Cl)cc(Cl)c1)c1ccc2c(c1)N(Cc1cccc(Cl)c1)C(=O)c1ccccc1S2=O (stereo not given), the Potency is reported as “inactive”.
With Oc1c(Br)cc(/C=N/NC(=S)NCC2CCCO2)cc1Br (stereo not given) the Potency was 2.51 µM (active).
With CCCCn1c(N)c(N(CC)C(=O)/C=C/c2ccco2)c(=O)[nH]c1=O the Potency was 22.4 µM (active).
CCOC(=O)C1=C(O)/C(=C/c2ccc(OCC(=O)Nc3ccc(C)cc3)cc2)N=C1C was tested, and the Potency was “inactive”.
O=C(CSc1nnc(CNC(=O)c2ccccc2)n1-c1ccc(F)cc1)Nc1ccccc1F was tested, and the Potency was “inactive”.
With Cc1ccc2c(c1)-c1c(cnn1CC(=O)Nc1ccccc1C#N)CO2 the Potency was “inactive”.
In the case of O=C(Cn1c(=O)n(-c2ccc(F)cc2)c(=O)c2sc3ccccc3c21)NC1CCCC1, the Potency is reported as “inactive”.
In the case of NC(=O)c1c(NC(=O)CSc2nnc(-c3ccco3)n2N)sc2c1CCCC2, the Potency is reported as 11.2 µM (active).
COc1cccc(C(=O)Nc2ccc(-c3cc(C(F)(F)F)nn3-c3ccccc3)cc2)c1 was tested, and the Potency was “inactive”.
COc1ccc(NC(=S)Nc2ccccc2Cl)cn1 was tested, and the Potency was 20 µM (active).
In the case of Cc1ccc(OCC(=O)Nc2ccccc2C(=O)NC2CC2)cc1C, the Potency is reported as 35.5 µM (active).
Cc1cc(C)n2nc(SCC(=O)NC(=O)NCc3ccco3)nc2n1 was tested, and the Potency was “inactive”.
Cc1cc(=O)n2[nH]c(-c3cccc(Cl)c3)cc2n1 was tested, and the Potency was “inactive”.
In the case of CCCC12CN3CC(C)(CN(C1)C3c1ccccc1Cl)C2=O (stereo not given), the Potency is reported as “inactive”.
With Cc1c(-c2ccccc2)nc(N)c(C#N)c1-c1cccs1 the Potency was “inactive”.
With COc1ccc(-n2c(SCC(=O)NCc3ccco3)nnc2-c2c[nH]c3ccccc23)cc1 the Potency was “inactive”.
In the case of O=C(CCC(=O)N/N=C/c1ccc(Br)o1)N/N=C/c1ccc(Br)o1, the Potency is reported as 35.5 µM (active).
Cc1csc2nc(COC(=O)c3ccccc3NC(=O)c3ccccc3Cl)cc(=O)n12 was tested, and the Potency was “inactive”.
With CC(CCCc1ccccc1)NC(=O)c1nn(-c2ccc(Cl)cc2)nc1CO (stereo not given) the Potency was “inactive”.
COc1cc(OC)cc(C(=O)Nc2c(C(=O)Nc3ccc(F)cc3)oc3ccccc23)c1 was tested, and the Potency was “inactive”.
